ChEMBL document CHEMBL2218924, “A broad activity screen in support of a chemogenomic map for kinase signalling research and drug discovery” (Biochem J, 2013)

What was measured:
[1] = target: Rho-associated protein kinase 1 (Homo sapiens) (UniProt Q13464); conditions: at 10 µM
[2] = target: Proto-oncogene tyrosine-protein kinase receptor Ret (Homo sapiens) (UniProt P07949); conditions: at 1 µM
[3] = target: Proto-oncogene tyrosine-protein kinase receptor Ret (Homo sapiens) (UniProt P07949); conditions: at 10 µM
[4] = target: Proto-oncogene tyrosine-protein kinase ROS (Homo sapiens) (UniProt P08922); conditions: at 1 µM
[5] = target: Proto-oncogene tyrosine-protein kinase ROS (Homo sapiens) (UniProt P08922); conditions: at 10 µM
[6] = target: Ribosomal protein S6 kinase alpha-1 (Homo sapiens) (UniProt Q15418); conditions: at 1 µM
[7] = target: Ribosomal protein S6 kinase alpha-1 (Homo sapiens) (UniProt Q15418); conditions: at 10 µM
[8] = target: Ribosomal protein S6 kinase alpha-3 (Homo sapiens) (UniProt P51812); conditions: at 1 µM
[9] = target: Ribosomal protein S6 kinase alpha-3 (Homo sapiens) (UniProt P51812); conditions: at 10 µM
[10] = target: Ribosomal protein S6 kinase alpha-2 (Homo sapiens) (UniProt Q15349); conditions: at 1 µM
[11] = target: Ribosomal protein S6 kinase alpha-2 (Homo sapiens) (UniProt Q15349); conditions: at 10 µM
[12] = target: Ribosomal protein S6 kinase alpha-6 (Homo sapiens) (UniProt Q9UK32); conditions: at 1 µM
[13] = target: Ribosomal protein S6 kinase alpha-6 (Homo sapiens) (UniProt Q9UK32); conditions: at 10 µM
[14] = target: Rho-associated protein kinase 1 (Homo sapiens) (UniProt Q13464); conditions: at 1 µM
[15] = target: Rho-associated protein kinase 2 (Homo sapiens) (UniProt O75116); conditions: at 1 µM
[16] = target: Rho-associated protein kinase 2 (Homo sapiens) (UniProt O75116); conditions: at 10 µM
[17] = target: Macrophage-stimulating protein receptor (Homo sapiens) (UniProt Q04912); conditions: at 1 µM
[18] = target: Macrophage-stimulating protein receptor (Homo sapiens) (UniProt Q04912); conditions: at 10 µM
[19] = target: T1, Tyrosine-protein kinase receptor TYRO3 (Homo sapiens) (UniProt Q06418); conditions: at 1 µM
T1 sequence (whole entry): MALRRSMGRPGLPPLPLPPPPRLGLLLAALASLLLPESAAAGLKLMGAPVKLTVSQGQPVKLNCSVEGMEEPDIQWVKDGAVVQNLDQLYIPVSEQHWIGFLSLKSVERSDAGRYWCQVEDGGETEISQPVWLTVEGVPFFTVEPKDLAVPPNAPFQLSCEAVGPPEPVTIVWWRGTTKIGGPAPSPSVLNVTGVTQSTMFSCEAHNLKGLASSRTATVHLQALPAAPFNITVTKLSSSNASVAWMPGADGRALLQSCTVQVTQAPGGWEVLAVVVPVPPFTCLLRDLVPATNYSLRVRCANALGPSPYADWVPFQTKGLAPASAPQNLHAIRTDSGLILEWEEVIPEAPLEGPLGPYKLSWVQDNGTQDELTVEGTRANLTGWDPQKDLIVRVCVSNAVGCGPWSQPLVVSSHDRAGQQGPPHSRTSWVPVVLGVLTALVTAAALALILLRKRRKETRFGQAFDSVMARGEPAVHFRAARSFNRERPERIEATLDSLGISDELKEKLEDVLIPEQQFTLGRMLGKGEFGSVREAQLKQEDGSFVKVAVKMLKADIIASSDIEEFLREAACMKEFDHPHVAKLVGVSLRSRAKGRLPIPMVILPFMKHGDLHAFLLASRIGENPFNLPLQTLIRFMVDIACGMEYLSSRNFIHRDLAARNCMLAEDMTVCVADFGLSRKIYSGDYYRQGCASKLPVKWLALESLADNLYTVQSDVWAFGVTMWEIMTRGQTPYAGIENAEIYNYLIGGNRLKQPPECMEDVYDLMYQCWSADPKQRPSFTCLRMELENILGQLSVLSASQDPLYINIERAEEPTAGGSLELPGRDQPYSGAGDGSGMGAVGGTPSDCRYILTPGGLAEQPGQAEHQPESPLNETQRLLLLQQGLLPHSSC

[20] = target: T1, Tyrosine-protein kinase receptor TYRO3 (Homo sapiens); conditions: at 10 µM

Ribosomal protein S6 kinase alpha-6 (Homo sapiens), sequence (Q9UK32 whole entry): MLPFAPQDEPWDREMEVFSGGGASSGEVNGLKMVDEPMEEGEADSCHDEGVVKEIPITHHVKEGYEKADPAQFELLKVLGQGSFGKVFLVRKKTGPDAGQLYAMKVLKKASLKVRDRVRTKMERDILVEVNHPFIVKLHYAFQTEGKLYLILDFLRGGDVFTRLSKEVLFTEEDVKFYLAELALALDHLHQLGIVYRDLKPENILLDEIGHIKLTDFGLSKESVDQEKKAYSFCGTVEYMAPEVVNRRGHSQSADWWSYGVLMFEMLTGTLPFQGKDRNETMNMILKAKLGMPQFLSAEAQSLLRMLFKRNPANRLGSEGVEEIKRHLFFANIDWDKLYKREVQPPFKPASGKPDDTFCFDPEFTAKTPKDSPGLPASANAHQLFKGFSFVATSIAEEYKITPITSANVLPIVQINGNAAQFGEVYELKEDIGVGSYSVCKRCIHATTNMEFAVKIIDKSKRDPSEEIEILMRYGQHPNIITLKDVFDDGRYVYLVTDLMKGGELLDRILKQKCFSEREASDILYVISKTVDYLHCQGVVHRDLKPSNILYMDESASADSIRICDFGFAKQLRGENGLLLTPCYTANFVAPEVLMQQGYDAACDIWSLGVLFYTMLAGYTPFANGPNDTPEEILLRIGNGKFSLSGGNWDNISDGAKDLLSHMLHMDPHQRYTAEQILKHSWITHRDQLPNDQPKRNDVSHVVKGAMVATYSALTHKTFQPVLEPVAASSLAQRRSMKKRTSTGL
Ribosomal protein S6 kinase alpha-2 (Homo sapiens), sequence (Q15349 whole entry): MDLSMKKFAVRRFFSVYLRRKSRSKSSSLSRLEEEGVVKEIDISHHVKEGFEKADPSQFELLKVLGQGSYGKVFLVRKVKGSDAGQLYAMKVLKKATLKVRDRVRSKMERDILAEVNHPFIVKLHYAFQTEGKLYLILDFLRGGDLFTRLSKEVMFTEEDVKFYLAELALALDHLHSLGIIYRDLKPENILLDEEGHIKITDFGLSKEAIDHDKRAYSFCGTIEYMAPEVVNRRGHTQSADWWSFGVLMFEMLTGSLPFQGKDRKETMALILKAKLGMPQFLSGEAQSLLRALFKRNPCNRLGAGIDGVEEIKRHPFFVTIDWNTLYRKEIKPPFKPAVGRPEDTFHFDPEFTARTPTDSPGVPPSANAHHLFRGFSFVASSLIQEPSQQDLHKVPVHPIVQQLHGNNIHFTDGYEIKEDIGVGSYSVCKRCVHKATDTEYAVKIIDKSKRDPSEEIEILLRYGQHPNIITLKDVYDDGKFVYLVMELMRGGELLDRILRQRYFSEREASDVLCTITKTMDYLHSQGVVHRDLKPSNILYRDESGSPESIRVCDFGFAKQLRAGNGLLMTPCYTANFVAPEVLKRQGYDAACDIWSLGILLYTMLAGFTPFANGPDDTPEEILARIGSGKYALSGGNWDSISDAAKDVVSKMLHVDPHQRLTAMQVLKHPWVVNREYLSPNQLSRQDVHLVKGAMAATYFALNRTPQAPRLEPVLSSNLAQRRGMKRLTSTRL
Rho-associated protein kinase 1 (Homo sapiens), sequence (Q13464 2-1354 limits assumed): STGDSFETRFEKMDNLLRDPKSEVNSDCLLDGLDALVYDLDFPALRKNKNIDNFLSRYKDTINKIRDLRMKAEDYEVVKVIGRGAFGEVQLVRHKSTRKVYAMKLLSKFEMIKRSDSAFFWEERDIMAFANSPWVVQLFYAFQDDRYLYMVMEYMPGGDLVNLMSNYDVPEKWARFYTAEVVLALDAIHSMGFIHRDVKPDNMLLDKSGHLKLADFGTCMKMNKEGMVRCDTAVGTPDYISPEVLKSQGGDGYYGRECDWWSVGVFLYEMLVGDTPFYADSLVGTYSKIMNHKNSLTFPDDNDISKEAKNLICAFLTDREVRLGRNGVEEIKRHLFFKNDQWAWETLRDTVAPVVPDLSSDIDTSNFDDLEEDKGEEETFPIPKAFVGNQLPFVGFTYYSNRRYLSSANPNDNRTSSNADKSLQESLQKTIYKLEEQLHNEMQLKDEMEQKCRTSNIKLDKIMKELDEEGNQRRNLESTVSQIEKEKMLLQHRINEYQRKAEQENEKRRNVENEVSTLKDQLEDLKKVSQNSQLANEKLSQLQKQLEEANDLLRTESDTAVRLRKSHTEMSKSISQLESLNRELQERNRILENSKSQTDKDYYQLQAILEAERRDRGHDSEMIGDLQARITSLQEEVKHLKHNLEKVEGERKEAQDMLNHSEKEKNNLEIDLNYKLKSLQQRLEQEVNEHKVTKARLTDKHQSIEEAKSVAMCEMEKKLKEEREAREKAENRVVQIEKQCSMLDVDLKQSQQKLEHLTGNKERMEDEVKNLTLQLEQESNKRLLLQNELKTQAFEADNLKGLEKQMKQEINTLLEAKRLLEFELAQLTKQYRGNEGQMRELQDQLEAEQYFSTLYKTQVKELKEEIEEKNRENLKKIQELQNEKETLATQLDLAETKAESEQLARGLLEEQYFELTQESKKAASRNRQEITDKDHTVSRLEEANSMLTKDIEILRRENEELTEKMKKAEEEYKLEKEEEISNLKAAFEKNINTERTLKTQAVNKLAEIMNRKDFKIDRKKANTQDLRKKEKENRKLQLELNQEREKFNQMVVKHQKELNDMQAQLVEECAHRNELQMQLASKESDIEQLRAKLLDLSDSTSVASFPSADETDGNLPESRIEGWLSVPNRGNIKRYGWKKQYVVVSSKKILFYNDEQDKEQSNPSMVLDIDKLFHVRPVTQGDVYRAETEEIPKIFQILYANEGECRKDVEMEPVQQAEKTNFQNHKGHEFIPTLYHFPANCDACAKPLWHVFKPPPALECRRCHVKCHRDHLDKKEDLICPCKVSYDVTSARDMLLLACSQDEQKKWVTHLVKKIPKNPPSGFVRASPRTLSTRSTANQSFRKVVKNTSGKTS
Ribosomal protein S6 kinase alpha-3 (Homo sapiens), sequence (P51812 whole entry): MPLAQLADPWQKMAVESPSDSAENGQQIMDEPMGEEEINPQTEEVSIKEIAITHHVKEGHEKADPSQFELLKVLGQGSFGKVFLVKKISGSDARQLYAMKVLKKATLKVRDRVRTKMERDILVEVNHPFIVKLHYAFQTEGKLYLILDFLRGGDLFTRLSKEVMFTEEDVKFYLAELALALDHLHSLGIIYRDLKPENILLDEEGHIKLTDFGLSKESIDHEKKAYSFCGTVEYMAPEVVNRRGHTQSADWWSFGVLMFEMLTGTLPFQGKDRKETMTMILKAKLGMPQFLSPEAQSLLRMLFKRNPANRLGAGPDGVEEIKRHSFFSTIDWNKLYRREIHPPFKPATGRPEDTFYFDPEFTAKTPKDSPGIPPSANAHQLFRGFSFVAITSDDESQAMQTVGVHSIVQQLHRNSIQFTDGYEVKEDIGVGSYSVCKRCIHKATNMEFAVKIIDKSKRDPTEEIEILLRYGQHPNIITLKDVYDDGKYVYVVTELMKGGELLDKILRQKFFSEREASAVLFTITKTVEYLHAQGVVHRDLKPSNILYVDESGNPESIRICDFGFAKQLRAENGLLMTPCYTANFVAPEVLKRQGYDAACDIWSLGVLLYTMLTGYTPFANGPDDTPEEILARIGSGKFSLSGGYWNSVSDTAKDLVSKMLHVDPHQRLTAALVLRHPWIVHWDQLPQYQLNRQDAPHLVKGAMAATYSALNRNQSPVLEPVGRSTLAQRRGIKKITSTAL
Rho-associated protein kinase 2 (Homo sapiens), sequence (O75116 whole entry, looked up): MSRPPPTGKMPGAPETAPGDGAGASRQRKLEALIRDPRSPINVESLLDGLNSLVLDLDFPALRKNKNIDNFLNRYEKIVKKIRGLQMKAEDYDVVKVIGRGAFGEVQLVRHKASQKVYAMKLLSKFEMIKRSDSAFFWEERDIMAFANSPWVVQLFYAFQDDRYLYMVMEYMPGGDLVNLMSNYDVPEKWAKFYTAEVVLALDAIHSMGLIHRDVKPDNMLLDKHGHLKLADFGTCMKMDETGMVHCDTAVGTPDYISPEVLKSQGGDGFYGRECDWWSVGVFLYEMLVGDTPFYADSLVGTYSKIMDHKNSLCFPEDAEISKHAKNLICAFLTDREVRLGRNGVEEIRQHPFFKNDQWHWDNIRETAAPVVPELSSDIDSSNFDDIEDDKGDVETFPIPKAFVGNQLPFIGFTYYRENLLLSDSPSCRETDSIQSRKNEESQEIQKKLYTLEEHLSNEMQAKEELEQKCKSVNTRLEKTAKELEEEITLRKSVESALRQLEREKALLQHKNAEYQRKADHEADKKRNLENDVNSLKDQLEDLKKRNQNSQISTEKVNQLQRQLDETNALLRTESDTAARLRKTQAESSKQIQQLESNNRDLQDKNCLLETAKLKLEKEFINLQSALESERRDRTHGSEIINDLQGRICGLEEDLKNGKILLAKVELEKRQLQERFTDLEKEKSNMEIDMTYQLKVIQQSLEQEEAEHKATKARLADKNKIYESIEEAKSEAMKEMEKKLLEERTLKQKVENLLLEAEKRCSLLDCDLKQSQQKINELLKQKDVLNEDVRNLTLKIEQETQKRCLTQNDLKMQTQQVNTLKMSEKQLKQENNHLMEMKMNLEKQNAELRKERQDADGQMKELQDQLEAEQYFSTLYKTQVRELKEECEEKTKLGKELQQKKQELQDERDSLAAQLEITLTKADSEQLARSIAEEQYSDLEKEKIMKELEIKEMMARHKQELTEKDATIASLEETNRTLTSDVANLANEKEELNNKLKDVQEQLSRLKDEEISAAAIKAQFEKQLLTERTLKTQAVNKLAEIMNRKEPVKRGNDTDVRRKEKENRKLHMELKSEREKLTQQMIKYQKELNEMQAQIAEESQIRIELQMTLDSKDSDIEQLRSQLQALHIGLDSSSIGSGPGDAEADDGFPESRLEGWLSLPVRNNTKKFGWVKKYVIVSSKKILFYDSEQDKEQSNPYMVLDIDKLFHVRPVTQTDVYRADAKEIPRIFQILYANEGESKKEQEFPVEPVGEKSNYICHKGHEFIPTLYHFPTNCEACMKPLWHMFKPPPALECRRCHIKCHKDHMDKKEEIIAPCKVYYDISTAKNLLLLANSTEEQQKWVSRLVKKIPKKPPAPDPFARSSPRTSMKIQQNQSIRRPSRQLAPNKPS

SMILES | residual activity [1] | residual activity [2] | residual activity [3] | residual activity [4] | residual activity [5] | residual activity [6] | residual activity [7] | residual activity [8] | residual activity [9] | residual activity [10] | residual activity [11] | residual activity [12] | residual activity [13] | residual activity [14] | residual activity [15] | residual activity [16] | residual activity [17] | residual activity [18] | residual activity [19] | residual activity [20]
O=C1NC(=O)c2c1c1c3ccccc3n3c1c1c2c2ccccc2n1C1CCC3O1 | 95% | 37% | 34% | 94% | 81% | 13% | 7% | 11% | 3% | 8% | 8% | 9% | 17% |  |  |  |  |  |  | 
C[S+]([O-])c1ccc(-c2nc(-c3ccc(F)cc3)c(-c3ccncc3)[nH]2)cc1 (stereo unspecified) | 74% |  | 46% | 117% | 110% |  | 80% | 108% | 97% | 107% | 96% | 114% | 113% | 70% | 119% | 100% | 105% | 109% | 107% | 
O=C1Nc2ccc3ncsc3c2/C1=C/c1c[nH]cn1 | 23% | 9% | 0% | 88% | 87% | 28% | 4% | 18% | 1% | 5% | -1% | 14% | 2% | 59% | 5% | 1% | 60% | 11% | 56% | 45%
O=[N+]([O-])/C=C/c1ccc2c(c1)OCO2 | 109% | 96% | 108% | 95% | 98% | 137% | 106% | 118% | 100% | 105% | 94% | 128% | 94% | 109% | 99% | 79% | 100% | 93% | 100% | 111%
CC(C)(C)c1cc(C=C(C#N)C#N)cc(Br)c1O | 82% | 101% | 108% | 108% | 111% | 111% |  | 100% | 78% | 106% | 82% | 98% | 106% | 102% | 115% |  |  |  | 112% | 104%
O=c1[nH]c2ccccc2n1C1CCN(Cc2ccc(-c3nc4cc5[nH]cnc5cc4nc3-c3ccccc3)cc2)CC1 | 119% | 99% | 83% | 96% | 93% | 117% | 84% | 68% | 35% | 108% | 93% | 106% | 109% | 114% | 103% | 74% | 103% | 79% | 91% | 91%
CCc1nc(-c2ccc(OC)cc2)[nH]c1-c1ccncc1 | 106% | 106% | 80% | 105% | 101% | 105% | 104% | 52% | 55% |  |  |  |  | 113% | 107% | 82% |  |  | 107% | 108%
COc1ccc2c(c1)/C(=C/c1cnc[nH]1)C(=O)N2 |  |  |  |  |  | 60% | 17% |  |  | 30% | 4% | 53% | 12% | 123% |  | 36% |  | 65% | 97% | 73%
O=S(=O)(NCCNC/C=C/c1ccc(Br)cc1)c1cccc2cnccc12 |  |  |  |  |  |  |  |  |  |  |  |  |  |  | 8% | 0% |  |  |  | 
COC(=O)[C@@]1(O)C[C@H]2O[C@]1(C)n1c3ccccc3c3c4c(c5c6ccccc6n2c5c31)C(=O)NC4 | 12% | 2% | 1% | 21% | 3% | 1% | 2% | 1% | 1% | 0% | 1% | -2% | 3% | 50% | 15% | 2% | 33% | 3% | 6% | 2%
CCn1cnc2c(Nc3cccc(Cl)c3)nc(N[C@@H]3CCCC[C@@H]3N)nc21 | 84% | 61% | 25% | 93% | 84% | 67% | 16% | 28% | 4% | 30% | 5% | 24% | 7% | 115% | 78% | 53% | 85% | 77% | 93% | 50%
COc1cc(OC)c(/C=C2\C(=O)Nc3ccccc32)c(OC)c1 | 126% | 99% | 92% | 96% | 63% | 102% | 101% | 63% | 57% | 96% | 97% | 103% | 95% | 127% | 88% | 92% | 77% | 72% |  | 
COc1ccc2c(c[n+](C)c3c4cc5c(cc4ccc23)OCO5)c1OC | 120% | 86% |  |  |  |  | 92% |  | 91% |  | 93% |  |  | 110% |  | 82% | 86% | 75% | 89% | 79%
CC(C)[C@H](CO)Nc1nc(Nc2cccc(Cl)c2)c2ncn(C(C)C)c2n1 | 96% | 91% | 27% |  | 96% | 77% | 19% | 62% | 15% | 75% | 21% | 40% | 24% | 115% | 95% | 76% | 92% | 86% | 85% | 78%
O=C1c2ccccc2-c2nc3nnnn3nc21 | 117% | 105% | 114% | 103% | 110% | 109% | 103% | 67% | 53% | 120% | 106% |  |  | 112% |  |  |  |  | 106% | 114%
CO[C@H]1[C@@H](OC)C[C@H](C)[C@@H](OC)C2=CC(=O)C=C(NC(=O)/C(C)=C/C=C/[C@H](OC)[C@@H](OC(N)=O)/C(C)=C/[C@@H]1C)C2=O |  |  |  |  |  |  |  |  |  |  |  |  |  |  | 106% | 80% |  |  |  | 
N/C(=N\[N+](=O)[O-])N/N=C\c1ccc(-c2cccc([N+](=O)[O-])c2)o1 |  |  |  |  |  |  |  | 43% | 52% |  |  | 93% | 96% | 134% |  | 98% | 63% | 63% |  | 
COc1cc2nccc(Oc3ccc(NC(=O)Nc4cc(C)on4)c(Cl)c3)c2cc1OC |  |  |  |  |  |  |  |  |  |  |  |  |  |  | 76% | 51% |  |  |  | 
c1cc(-c2cnn3cc(-c4ccc(OCCN5CCCCC5)cc4)cnc23)ccn1 |  | 51% | 5% |  |  |  | 74% | 46% | 28% |  | 50% | 68% | 63% | 117% |  | 40% | 104% | 83% | 104% | 67%
COc1cc2ncnc(Nc3ccc(OCc4ccccc4)cc3)c2cc1OC | 96% | 75% | 89% | 108% | 101% | 106% | 83% | 52% | 46% | 110% | 72% | 106% | 133% | 83% | 119% | 97% | 88% | 80% | 41% | 60%
